Experimental data taken from PubChem BioAssay (NCATS).
Results filed as inconclusive are left out. Activity calls are given as the source filed them. Calls follow the shape of the dose curve; as a rule, active = well fitted cell-killing curve with a large enough effect; inconclusive = small, poorly fitted or top-dose-only effect, or effect the other way; inactive = flat fitted curve, though single readings scatter.

What was measured:
Assay in all cases: Primary qHTS to identify gynecologic anti-cancer compounds using libraries of approved drugs and bioactive compounds (AID 1345084); also: nearly all actives have a fitted effect of over 55% in size
C33A = settings: Gynecologic cancer cell panel viability, ATPlite luminescence, 48 h; series mostly up to 57.5 µM
Procedure, shortened: (§1)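 Cells, 1,000 per well, were allowed to settle for 16 h at 37 C before compound addition. Five concentrations were tested for 48 h, and viability was read by ATPlite luminescence after 15 min at room temperature.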

CAOV3 = settings: Gynecologic cancer cell panel viability, ATPlite luminescence, 48 h; series mostly up to 57.5 µM
Procedure, shortened: as §1

CASKI = settings: Gynecologic cancer cell panel viability, ATPlite luminescence, 48 h; series mostly up to 57.5 µM
Procedure, shortened: as §1

Es-2 = settings: Gynecologic cancer cell panel viability, ATPlite luminescence, 48 h; series mostly up to 57.5 µM
Procedure, shortened: as §1

HeLa = settings: Gynecologic cancer cell panel viability, ATPlite luminescence, 48 h; series mostly up to 57.5 µM
Procedure, shortened: as §1

Hek293T = settings: Gynecologic cancer cell panel viability, ATPlite luminescence, 48 h, control line for the selectivity index; series mostly up to 57.5 µM
Procedure, shortened: as §1

JEG-3 = settings: Gynecologic cancer cell panel viability, ATPlite luminescence, 48 h; series mostly up to 57.5 µM
Procedure, shortened: as §1

OV90 = settings: Gynecologic cancer cell panel viability, ATPlite luminescence, 48 h; series mostly up to 57.5 µM
Procedure, shortened: as §1

PA-1 = settings: Gynecologic cancer cell panel viability, ATPlite luminescence, 48 h; series mostly up to 57.5 µM
Procedure, shortened: as §1

Tov-21-G = settings: Gynecologic cancer cell panel viability, ATPlite luminescence, 48 h; series mostly up to 57.5 µM
Procedure, shortened: as §1

Tov112D = settings: Gynecologic cancer cell panel viability, ATPlite luminescence, 48 h; series mostly up to 57.5 µM
Procedure, shortened: as §1
% is scaled to controls: 0 for no effect and ±100 for the full control effect.

CCc1nn(CCO)c(CC)c1Oc1cc(C#N)cc(C#N)c1
inactive: Potency (C33A) | Potency (CAOV3) | outcome (CASKI) | Potency (Es-2) | Potency (HeLa) | Potency (Hek293T) | Potency (JEG-3) | Potency (OV90) | Potency (PA-1) | Potency (Tov-21-G) | Potency (Tov112D)

Cc1c(C)c(NCC(=O)N(C)C2CCN(Cc3ccc(C(N)=O)cc3)CC2)c(C)c(C)c1N
inactive: Potency (C33A) | Potency (CAOV3) | outcome (CASKI) | Potency (Es-2) | Potency (HeLa) | Potency (Hek293T) | Potency (JEG-3) | Potency (OV90) | Potency (PA-1) | Potency (Tov-21-G) | Potency (Tov112D)

CC(C)/C=C1/NC(=O)C(C(C)C)n2c1nc1c(O)cccc1c2=O (centres undefined)
inactive: Potency (C33A) | Potency (CAOV3) | outcome (CASKI) | Potency (Es-2) | Potency (HeLa) | Potency (Hek293T) | Potency (JEG-3) | Potency (OV90) | Potency (PA-1) | Potency (Tov-21-G) | Potency (Tov112D)

CCOc1ccc(-c2cc(NC(=O)c3c(F)cccc3F)c(C(=O)O)s2)cc1
inactive: Potency (C33A) | Potency (CAOV3) | outcome (CASKI) | Potency (Es-2) | Potency (HeLa) | Potency (Hek293T) | Potency (JEG-3) | Potency (OV90) | Potency (PA-1) | Potency (Tov-21-G) | Potency (Tov112D)

Cc1cc(Cn2cnc3c2CC(C(=O)O)N(C(=O)C(c2ccccc2)c2ccccc2)C3)ccc1N(C)C (centres undefined)
inactive: Potency (C33A) | Potency (CAOV3) | outcome (CASKI) | Potency (Es-2) | Potency (HeLa) | Potency (Hek293T) | Potency (JEG-3) | Potency (OV90) | Potency (PA-1) | Potency (Tov-21-G) | Potency (Tov112D)

C[C@@H]1O[C@@H](O[C@H]2[C@H](O)[C@@H](O)[C@H](OC(=O)[C@]34CCC(C)(C)C[C@H]3C3=CCC5[C@@]6(C)CC[C@H](O[C@@H]7O[C@H](C(=O)O)[C@@H](O)[C@H](O)[C@H]7O)C(C)(C)C6CC[C@@]5(C)[C@]3(C)CC4)O[C@@H]2CO)[C@H](O)[C@H](O)[C@H]1O (some centres undefined)
inactive: activity change, negative = cytotoxicity (C33A) -8.12% [at 11.6 µM] | activity change, negative = cytotoxicity (CAOV3) -25.2% [at 11.6 µM] | activity change, negative = cytotoxicity (CASKI) 5.01% [at 11.6 µM] | activity change, negative = cytotoxicity (Es-2) -1.51% [at 11.6 µM] | activity change, negative = cytotoxicity (HeLa) -21.7% [at 11.6 µM] | activity change, negative = cytotoxicity (Hek293T) 10.3% [at 11.6 µM] | activity change, negative = cytotoxicity (JEG-3) -2.05% [at 11.6 µM] | activity change, negative = cytotoxicity (OV90) -2.03% [at 11.6 µM] | activity change, negative = cytotoxicity (PA-1) -21.3% [at 11.6 µM] | activity change, negative = cytotoxicity (Tov-21-G) -3.13% [at 11.6 µM] | activity change, negative = cytotoxicity (Tov112D) -16.2% [at 11.6 µM]

CC/C=C/C=C/C1(C)OC(CC(CO)OC)=CC1=O (centres undefined)
inactive: Potency (C33A) | Potency (CAOV3) | outcome (CASKI) | Potency (Es-2) | Potency (HeLa) | Potency (Hek293T) | Potency (JEG-3) | Potency (OV90) | Potency (PA-1) | Potency (Tov-21-G) | Potency (Tov112D)

C[C@]1(O)CC[C@@H]2C(C(=O)O)=CO[C@@H](O[C@@H]3O[C@H](CO)[C@@H](O)[C@H](O)[C@H]3O)[C@@H]21
inactive: Potency (C33A) | Potency (CAOV3) | outcome (CASKI) | Potency (Es-2) | Potency (HeLa) | Potency (Hek293T) | Potency (JEG-3) | Potency (OV90) | Potency (PA-1) | Potency (Tov-21-G) | Potency (Tov112D)

CC(=O)OC1CC(=O)C2(C)C3CC4=C(OC(C)CC4=O)OC3(C)CCC2C1(C)C (centres undefined)
inactive: Potency (C33A) | Potency (CAOV3) | outcome (CASKI) | Potency (Es-2) | Potency (HeLa) | Potency (Hek293T) | Potency (JEG-3) | Potency (OV90) | Potency (PA-1) | Potency (Tov-21-G) | Potency (Tov112D)

O=C(O)c1ccncc1Nc1nn(CCN2CCC(F)(F)CC2)c2ccc(F)cc12
inactive: Potency (C33A) | Potency (CAOV3) | outcome (CASKI) | Potency (Es-2) | Potency (HeLa) | Potency (Hek293T) | Potency (JEG-3) | Potency (OV90) | Potency (PA-1) | Potency (Tov-21-G) | Potency (Tov112D)

CCCCC(=O)N1c2ccccc2NC2=C(C(=O)CCC2)C1c1ccccc1Cl (centres undefined)
inactive: Potency (C33A) | Potency (CAOV3) | outcome (CASKI) | Potency (Es-2) | Potency (HeLa) | Potency (Hek293T) | Potency (JEG-3) | Potency (OV90) | Potency (PA-1) | Potency (Tov-21-G) | Potency (Tov112D)

COC(=O)C1=CO[C@@H](O[C@@H]2O[C@H](CO)[C@@H](O)[C@H](O)[C@H]2O)[C@H]2[C@@H]1[C@H](O)C[C@]2(C)O
inactive: Potency (C33A) | Potency (CAOV3) | outcome (CASKI) | Potency (Es-2) | Potency (HeLa) | Potency (Hek293T) | Potency (JEG-3) | Potency (OV90) | Potency (PA-1) | Potency (Tov-21-G) | Potency (Tov112D)

COc1ccccc1Oc1c(NS(=O)(=O)c2ccc(C)cn2)nc(-c2ccncc2)nc1OC
inactive: Potency (C33A) | Potency (CAOV3) | outcome (CASKI) | Potency (Es-2) | Potency (HeLa) | Potency (Hek293T) | Potency (JEG-3) | Potency (OV90) | Potency (PA-1) | Potency (Tov-21-G) | Potency (Tov112D)

COC(=O)C1=CO[C@@H](O[C@@H]2O[C@H](CO)[C@@H](O)[C@H](O)[C@H]2O)[C@H]2[C@@H]1[C@H](O)[C@H](O)[C@]2(C)O
inactive: Potency (C33A) | Potency (CAOV3) | outcome (CASKI) | Potency (Es-2) | Potency (HeLa) | Potency (Hek293T) | Potency (JEG-3) | Potency (OV90) | Potency (PA-1) | Potency (Tov-21-G) | Potency (Tov112D)
